What all share (test): protein-binding microarray (PBM); PBM: ~300 nM protein, 6 mM HEPES pH 7.8, 80 mM KCl, 0.5 mM EDTA, 0.5 mM EGTA, 6% glycerol, 35 ng/ul poly-dIdC, 1% milk, 1 h, room temperature; Ap Aiptasia and Nv Nematostella (sea anemones) / Co Capsaspora / Aq Amphimedon (sponge) / Dm Drosophila / Hu human; RHD is the Rel homology domain; high values mean tight binding
Conditions in all cases: dsDNA, one strand shown

Test [1] deals with T1, GST-Ap-NF-kB RHD (Exaiptasia pallida (Aiptasia), UniProt A0A913YAJ5 2-422).
T1 sequence: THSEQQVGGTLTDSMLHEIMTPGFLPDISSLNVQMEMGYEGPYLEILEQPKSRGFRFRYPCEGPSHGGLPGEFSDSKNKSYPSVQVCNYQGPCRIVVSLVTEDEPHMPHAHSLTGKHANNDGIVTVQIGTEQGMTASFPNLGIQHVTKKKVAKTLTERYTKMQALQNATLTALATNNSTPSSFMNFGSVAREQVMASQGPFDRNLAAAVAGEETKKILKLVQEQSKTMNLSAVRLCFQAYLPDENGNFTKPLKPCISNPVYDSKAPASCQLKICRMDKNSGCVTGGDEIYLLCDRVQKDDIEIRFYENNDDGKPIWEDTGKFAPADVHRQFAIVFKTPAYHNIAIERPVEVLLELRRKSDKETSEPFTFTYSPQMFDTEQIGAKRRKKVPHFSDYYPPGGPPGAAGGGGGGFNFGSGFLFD

For test [2], the target named is T2, GST-Nv-NF-kB (Cys allele) (Nematostella vectensis, UniProt E5G601 2-411).
T2 sequence: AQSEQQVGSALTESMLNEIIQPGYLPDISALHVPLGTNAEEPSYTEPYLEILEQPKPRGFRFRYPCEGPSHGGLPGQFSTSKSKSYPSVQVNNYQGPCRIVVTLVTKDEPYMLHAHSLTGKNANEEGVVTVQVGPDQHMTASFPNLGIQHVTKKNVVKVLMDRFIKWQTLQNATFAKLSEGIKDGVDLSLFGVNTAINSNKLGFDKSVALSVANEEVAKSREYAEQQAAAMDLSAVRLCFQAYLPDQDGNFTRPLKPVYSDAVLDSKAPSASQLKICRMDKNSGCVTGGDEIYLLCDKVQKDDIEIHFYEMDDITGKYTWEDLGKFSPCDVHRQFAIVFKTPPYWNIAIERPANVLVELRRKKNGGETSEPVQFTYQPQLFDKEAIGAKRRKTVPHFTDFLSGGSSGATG

The target in test [3] is T3, GST-Co-NF-kB (Capsaspora owczarzaki, UniProt F1ARL5 200-546).
T3 sequence: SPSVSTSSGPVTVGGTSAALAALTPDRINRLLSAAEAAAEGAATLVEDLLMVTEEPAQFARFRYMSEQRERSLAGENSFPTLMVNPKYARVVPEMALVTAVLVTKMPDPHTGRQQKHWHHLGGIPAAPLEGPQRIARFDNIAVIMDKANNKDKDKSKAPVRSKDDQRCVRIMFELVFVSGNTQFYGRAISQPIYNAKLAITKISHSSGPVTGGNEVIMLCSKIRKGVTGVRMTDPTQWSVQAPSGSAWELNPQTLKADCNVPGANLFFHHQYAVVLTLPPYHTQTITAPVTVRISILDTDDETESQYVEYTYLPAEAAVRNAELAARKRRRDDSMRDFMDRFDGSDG

In test [4] the target is T4, GST-Dm-Relish (Drosophila melanogaster, UniProt Q94527 99-473).
T4 sequence: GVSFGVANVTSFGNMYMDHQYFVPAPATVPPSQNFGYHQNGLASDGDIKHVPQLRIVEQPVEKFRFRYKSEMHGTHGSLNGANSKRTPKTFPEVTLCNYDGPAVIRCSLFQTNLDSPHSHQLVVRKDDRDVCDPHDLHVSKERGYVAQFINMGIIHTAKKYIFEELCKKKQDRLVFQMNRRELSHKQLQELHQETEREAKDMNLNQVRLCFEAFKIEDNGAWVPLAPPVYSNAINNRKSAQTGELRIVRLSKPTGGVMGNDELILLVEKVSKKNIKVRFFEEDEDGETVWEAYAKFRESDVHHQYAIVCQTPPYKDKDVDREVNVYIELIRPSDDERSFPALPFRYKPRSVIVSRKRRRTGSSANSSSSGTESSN

Test [5] has as its target T5, GST-Aq-NF-kB (Amphimedon queenslandica, UniProt A9Y5G7 2-389).
T5 sequence: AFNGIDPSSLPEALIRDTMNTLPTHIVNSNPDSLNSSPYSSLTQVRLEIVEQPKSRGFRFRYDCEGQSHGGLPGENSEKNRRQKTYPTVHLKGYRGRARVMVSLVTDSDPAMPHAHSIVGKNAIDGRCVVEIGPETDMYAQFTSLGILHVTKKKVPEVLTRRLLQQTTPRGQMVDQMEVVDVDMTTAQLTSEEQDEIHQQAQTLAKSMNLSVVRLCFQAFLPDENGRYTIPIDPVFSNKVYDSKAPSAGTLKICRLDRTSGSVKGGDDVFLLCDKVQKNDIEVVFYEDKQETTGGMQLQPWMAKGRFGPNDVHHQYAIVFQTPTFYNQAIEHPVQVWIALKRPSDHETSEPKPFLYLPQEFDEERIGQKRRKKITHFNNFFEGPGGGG

This passage reports binding signal results from PMC5700166.

“CCGATTAACATCAGGGAATGCACTGATGTTAATCGGGTCTTGATTCGCTTGACGCTGCTG”: the binding signal worked out at 1.84 z-score in test [1]; 3.18 z-score in test [2]; 1.11 z-score in test [3]; 5.07 z-score in test [4]; 4.84 z-score in test [5].
For “CCGATTAACATCACCGCCCCACGTGATGTTAATCGGGTCTTGATTCGCTTGACGCTGCTG”, in that order: 1.95 z-score, 1.73 z-score, 1.4 z-score, 1.95 z-score and 1.28 z-score.
For “CCGATTAACATCAGGGAACTACCTGATGTTAATCGGGTCTTGATTCGCTTGACGCTGCTG”, in that order: 4.91 z-score, 4.67 z-score, 1.23 z-score, 8.33 z-score and 6.44 z-score.
Taken in the same sequence, the figures for “CCGATTAACATCAGGGGAATGACTGATGTTAATCGGGTCTTGATTCGCTTGACGCTGCTG” were 5.81 z-score, 6.43 z-score, 3.9 z-score, 5.22 z-score and 5.09 z-score.
For “CCGATTAACATCAGGGGGTAGGATGATGTTAATCGGGTCTTGATTCGCTTGACGCTGCTG”, the binding signal in test [1] amounted to 4.15 z-score; in test [2], 2.75 z-score; in test [3], 3.64 z-score; in test [4], 1.35 z-score; in test [5] it was 2.89 z-score.
For “CCGATTAACATCAAACAACCCCCTGATGTTAATCGGGTCTTGATTCGCTTGACGCTGCTG”, in that order: 5.66 z-score, 4.5 z-score, 2.66 z-score, 5.24 z-score and 5.17 z-score.
Taken in the same sequence, the figures for “CCGATTAACATCACTTTTTCCCATGATGTTAATCGGGTCTTGATTCGCTTGACGCTGCTG” were 2.03 z-score, 3.6 z-score, 4.08 z-score, 1.51 z-score and 1.99 z-score.
For “CCGATTAACATCAGGGGACAACCTGATGTTAATCGGGTCTTGATTCGCTTGACGCTGCTG”, in that order: 4.96 z-score, 4.76 z-score, 3.44 z-score, 3.96 z-score and 5.18 z-score.
For “CCGATTAACATCAAGGAATACCCTGATGTTAATCGGGTCTTGATTCGCTTGACGCTGCTG”, the binding signal in test [1] stood at 4.85 z-score; in test [2], 5.51 z-score; in test [3] it was 1.33 z-score; in test [4] it was 7.24 z-score; in test [5], 5.58 z-score.
